The results in this text go back to PubChem BioAssay (Tox21).

Inconclusive results are not listed. Active and inactive are the calls of the source. Unless noted, calls follow the shape of the dose curve; as a rule, active = well fitted curve in the direction sought with a large enough effect in the repeat runs; inconclusive = weak or mixed curves; inactive = no such curve, though single readings can be large; an effect the other way counts as inactive or inconclusive.

The nature of experiment [1]: qHTS assay to identify small molecule antagonists of the estrogen related receptor (ERR) signaling pathway from Tox21 library - cell viability counter screen (AID 1224834). Also: nearly all actives have a fitted effect of over 30% in size. In outline: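 ERR cells, 2,000/well; 6 h settle at 37 C/5% CO2; pin-tool compound transfer in DMSO; 17.5 h at 37 C; CellTiter-Fluor, 30 min; fluorescence intensity.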
(In general: In qHTS, concentration-response curves come from the screen itself.)

Experiment [2] has as its target Luciferin 4-monooxygenase (Photinus pyralis) (UniProt P08659). Put plainly: qHTS assay to identify small molecule inhibitors of firefly luciferase (AID 1224835). Also: nearly all actives have a fitted effect of over 25% in size. The procedure, abridged:
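Inhibition of purified Photinus luciferase is measured by luminescence. Substrate levels (D-luciferin, ATP) sit at their KM values. Each compound is tested in a concentration series.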

The nature of experiment [3]: qHTS assay to identify small molecule agonists of the constitutive androstane receptor (CAR) signaling pathway - cell viability counter screen (AID 1224836). Also: nearly all actives have a fitted effect of over 45% in size. In outline: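 Viability read-out: CellTiter-Fluor fluorescence after 23 h compound exposure at 37 C/5% CO2 in double-stable HepG2-CYP2B6-hCAR cells, with PK11195 present at 0.75 uM final; compounds tested in 15-point titration.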

Experiment [4] in a line: qHTS assay to identify small molecule antagonists of the constitutive androstane receptor (CAR) signaling pathway - cell viability counter screen (AID 1224837). Also: nearly all actives have a fitted effect of over 45% in size. The procedure, abridged:
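Viability was measured with CellTiter-Fluor in a HepG2 line carrying stably transfected hCAR and a CYP2B6-2.2kb construct. Cells were exposed for 23 hr at 37 C to 15 compound concentrations with 50 nM CITCO as agonist.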

Experiment [5] can be described thus: qHTS assay to identify small molecule antagonists of the estrogen related receptor signaling pathway with the pleiotropic PPARgamma coactivator (PGC) from Tox21 10K library (AID 1224841; call rule not given here; also: actives are mostly falling curves and most rising ones were filed inactive; nearly all actives have a fitted effect of over 50% in size). The procedure, abridged:
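Steps: plate 2,000 PGC/ERR cells per well; incubate 6 h at 37 C with 5% CO2; transfer compounds from DMSO stocks by pin tool; incubate 18 h at 37 C; add One-Glo; measure luminescence 30 min later.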

A short description of experiment [6]: qHTS assay to identify small molecule agonists of the estrogen related receptor signaling pathway with the pleiotropic PPARgamma coactivator (PGC) from Tox21 10K library (AID 1224842). Also: nearly all actives have a fitted effect of over 15% in size. The procedure, abridged:
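Luminescence from One-Glo (30 min, room temperature) measured after PGC/ERR cells had 18 h at 37 C with pinned compound (23 nL in DMSO). Cells had been seeded at 2,000 per well and pre-incubated 6 h.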

The nature of experiment [7]: qHTS assay to identify small molecule antagonists of the estrogen related receptor signaling pathway with the pleiotropic PPARgamma coactivator (PGC) from Tox21 10K library - cell viability counter screen (AID 1224840; active = well fitted cell-killing curve with a large enough effect in the repeat runs, not every such curve was filed as active; also: nearly all actives have a fitted effect of over 40% in size). In outline: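 Multiplexed viability counter screen in the PGC/ERR cell line: cells treated with DMSO-dissolved compounds for 17.5 hours at 37 C, then viability measured as CellTiter-Fluor fluorescence.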

For experiment [8], the target named is Nuclear receptor subfamily 1 group I member 3 (Homo sapiens) (UniProt Q14994). The experiment in a line: qHTS assay to identify small molecule antagonists of the constitutive androstane receptor (CAR) signaling pathway (AID 1224838).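 Also: HepG2 cells stably expressing hCAR with CYP2B6 luciferase reporter stimulated by CITCO; nearly all actives have a fitted effect of over 40% in size.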 In outline:
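Antagonist mode used CITCO at a final 50 nM to activate CAR in human hepatoma HepG2 cells carrying stable hCAR and a 2.2 kb CYP2B6 promoter-luciferase construct. Compounds were tested at 15 concentrations over 24 h, with luminescence as the end point.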

Experiment [9] shares this target. Put plainly: qHTS assay to identify small molecule agonists of the constitutive androstane receptor (CAR) signaling pathway (AID 1224839). Also: nearly all actives have a fitted effect of over 15% in size. The procedure, abridged: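 Luminescence read-out (ONE-Glo, 30 min, room temperature) from double-stable HepG2-CYP2B6-hCAR cells exposed 24 h to 15-point compound series in presence of 0.75 uM PK11195 final.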
Potency is read from the fitted curve at half-maximal effect.

Chain of Nuclear receptor subfamily 1 group I member 3 (Homo sapiens) (Q14994 whole entry, looked up): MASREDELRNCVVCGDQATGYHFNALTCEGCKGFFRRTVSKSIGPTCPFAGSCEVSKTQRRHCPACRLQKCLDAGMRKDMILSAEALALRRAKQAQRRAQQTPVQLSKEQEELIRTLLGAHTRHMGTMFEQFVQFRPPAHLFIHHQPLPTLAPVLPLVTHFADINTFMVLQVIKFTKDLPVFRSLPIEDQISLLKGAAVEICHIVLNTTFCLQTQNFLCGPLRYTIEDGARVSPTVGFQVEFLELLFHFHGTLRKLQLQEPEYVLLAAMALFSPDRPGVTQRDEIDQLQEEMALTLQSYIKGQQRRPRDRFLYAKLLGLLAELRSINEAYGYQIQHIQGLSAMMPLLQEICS
Chain of Luciferin 4-monooxygenase (Photinus pyralis) (P08659 whole entry, looked up): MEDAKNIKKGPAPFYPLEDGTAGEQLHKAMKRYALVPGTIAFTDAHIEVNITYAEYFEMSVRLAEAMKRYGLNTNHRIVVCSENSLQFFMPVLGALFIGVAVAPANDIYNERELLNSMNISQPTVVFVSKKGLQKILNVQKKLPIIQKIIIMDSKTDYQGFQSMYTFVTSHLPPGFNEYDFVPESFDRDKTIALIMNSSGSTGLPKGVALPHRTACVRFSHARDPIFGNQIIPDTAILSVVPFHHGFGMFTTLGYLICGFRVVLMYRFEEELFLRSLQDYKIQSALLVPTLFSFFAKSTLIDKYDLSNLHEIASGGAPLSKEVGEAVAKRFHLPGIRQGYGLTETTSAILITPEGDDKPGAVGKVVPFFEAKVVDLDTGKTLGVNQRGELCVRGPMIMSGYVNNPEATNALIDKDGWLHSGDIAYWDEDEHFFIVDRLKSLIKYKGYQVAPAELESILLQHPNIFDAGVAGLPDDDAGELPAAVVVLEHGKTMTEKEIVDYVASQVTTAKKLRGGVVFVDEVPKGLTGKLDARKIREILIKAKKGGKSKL

On to `CCCCCC[C@@H](O)C/C=C\CCCCCCCC(=O)OCC(O)CO` (some centres undefined), for which the Potency result in experiment [1], in experiment [2], in experiment [3], in experiment [4], in experiment [5] and in experiment [6] was “inactive” each time.

Turning to `CC1=C(CC=O)C(C)(C)CCC1`, the Potency entry in experiment [1], in [2], in [3], in experiment [4] and in experiment [7] was “inactive” in each case.

As for `CC1(C)S[C@@H]2[C@H](NC(=O)C(c3ccccc3)S(=O)(=O)O)C(=O)N2[C@H]1C(=O)O` (some centres undefined), the Potency entry in experiment [1], in experiment [2], in [3], in experiment [4] and in experiment [7] was “inactive” throughout.

As for `O=c1[nH]ncc2ccccc12`, the Potency result in experiment [1], in [2], in experiment [3], in [8], in experiment [9] and in [7] was “inactive” each time.

On to `CCC1CO1` (centres undefined), for which the Potency entry in experiment [1], in [2], in experiment [3], in experiment [4] and in [7] was “inactive” each time.

For `CCCCCCCCN`, the Potency result in experiment [1], in experiment [2], in [3], in experiment [8], in experiment [9] and in experiment [7] was “inactive” throughout.

Turning to `C=C(C)CCCC(C)CCO` (centres undefined), the Potency result in experiment [1], in experiment [2], in experiment [3], in experiment [4] and in experiment [7] was “inactive” each time.

`Cc1ccc(CO)cc1`: the Potency entry in experiment [1], in experiment [2], in [3], in [8], in [9] and in experiment [7] was “inactive” each time.

Consider `C[C@]1(Cn2ccnn2)[C@H](C(=O)O)N2C(=O)C[C@H]2S1(=O)=O`, for which the Potency entry in [1], in experiment [2], in [3], in [4] and in experiment [7] was “inactive” in each case.

As for `CC(=O)c1ccc([N+](=O)[O-])cc1`, the Potency result in experiment [1], in experiment [2], in experiment [3], in experiment [4], in experiment [7] and in experiment [5] was “inactive” each time. The Potency result in experiment [6] was “inactive”.

For the compound `O=C(O)C[C@H](NC(=O)OCc1ccccc1)C(=O)O`, the Potency entry in experiment [1], in [2], in experiment [3], in [8], in [9] and in experiment [7] was “inactive” in each case.

For `Cc1cccc(O)c1N`, the Potency in experiment [1] is 27.6 µM (active). For the same compound, the Potency entry in [2], in experiment [9], in [5] and in [6] was “inactive” in each case.

In the case of `O=[N+]([O-])c1cc(C2CCCCC2)c(O)c([N+](=O)[O-])c1`, the Potency was 12.2 µM (active) in experiment [1]; 39.8 µM (active) in [2]; 12.2 µM (active) in experiment [3]; 12.2 µM (active) in experiment [7]; 4.84 µM (active) in experiment [5]. For the same compound, the Potency result in [9] and in [6] was “inactive” each time.

`O=C1c2ccccc2C(=O)N1CCc1noc(-c2ccc(CN3CCCCCC3)s2)n1`: the Potency in experiment [1] was 49.9 µM (active). For the same compound, the Potency entry in experiment [2], in experiment [8] and in [9] was “inactive” in each case.

For the compound `Cc1ccccc1N=C(N)Nc1ccccc1C`, the Potency result in [1], in [2], in experiment [3], in experiment [8], in [9] and in experiment [7] was “inactive” each time. For the same compound, the Potency entry in [5] and in experiment [6] was “inactive” in each case.

On to `CC1(CN2CCC(n3c(=O)[nH]c4ccccc43)CC2)OCc2ccccc2-n2cccc21` (centres undefined), for which the Potency in experiment [1] was 23.7 µM (active). Further, the Potency result in experiment [2], in experiment [8] and in experiment [9] was “inactive” in each case.

Turning to `CC(=O)NC1(c2cccc(F)c2)CCN(CC[C@@]2(c3ccc(Cl)c(Cl)c3)CN(c3ccccc3)C(=O)CO2)CC1`, the Potency in [1] is 54.6 µM (active); in experiment [4] it was 54.6 µM (active); in experiment [7], 43.4 µM (active). The Potency result in experiment [2] and in experiment [9] was “inactive” throughout.

For the compound `CC(=O)Nc1cc(S(=O)(=O)O)cc2cc(S(=O)(=O)O)c(N=Nc3ccccc3)c(O)c12`, the Potency in experiment [1] is 24.3 µM (active); in experiment [3], 30.6 µM (active); in experiment [4] it was 27.3 µM (active); in [7], 27.3 µM (active). Besides, the Potency result in experiment [8], in [9] and in [6] was “inactive” in each case.

Regarding `O=C(O)c1cccc(-c2noc(-c3ccccc3F)n2)c1`, the Potency result in [1], in experiment [3], in experiment [8] and in [7] was “inactive” throughout. Further, the Potency in [2] was 0.0087 µM (active).

As to `CN1C(=O)N(c2ccccc2Br)Cc2cnc(Nc3ccc4c(c3)OCC(CO)O4)nc21` (centres undefined), the Potency in experiment [1] was 27.3 µM (active); in experiment [2] it was 20 µM (active); in experiment [3], 30.6 µM (active); in experiment [7], 21.7 µM (active). The Potency result in [6] is “inactive”.

In the case of `CCOC(=O)c1ccc(I)cc1`, the Potency result in experiment [1], in experiment [3] and in experiment [5] was “inactive” in each case. Moreover, the results for the Potency in [2] and in experiment [6] were 50.7 µM (active) and 4.9 µM (active), respectively.

For the compound `Cc1ccc(Cl)c(Nc2ccccc2C(=O)O)c1Cl`, the Potency entry in experiment [1], in experiment [2], in experiment [3] and in [7] was “inactive” each time.

Turning to `Brc1cc2ccccc2c2ccccc12`, the Potency result in experiment [1], in experiment [2] and in experiment [6] was “inactive” each time. Besides, the Potency was 17.4 µM (active) in experiment [9] and 61.6 µM (active) in experiment [5].

As to `O=C1C(=O)c2ccccc2C(O)=C1C1CCC(c2ccc(Cl)cc2)CC1` (centres undefined), the Potency result in experiment [1], in experiment [2], in experiment [7] and in [6] was “inactive” in each case.

`Cc1cc(O)c(C)c(C)c1O`: the Potency result in [1], in experiment [2], in experiment [3], in [9], in experiment [7] and in [6] was “inactive” in each case.

With `NCCNCCO`, the Potency entry in experiment [1], in experiment [2], in experiment [3], in [8], in experiment [5] and in experiment [6] was “inactive” each time.

Take `CC(=O)Oc1ccc([N+](=O)[O-])cc1CCl`: the values for the Potency in experiment [1], in experiment [3] and in experiment [7] were 30.6 µM (active), 43.3 µM (active) and 30.6 µM (active), respectively. Moreover, the Potency entry in experiment [2], in experiment [8], in [9], in experiment [5] and in [6] was “inactive” in each case.

Consider `Oc1cc2c(cc1O)[C@H]1c3ccc(O)c(O)c3OC[C@@]1(O)C2`, for which the Potency is 39 µM (active) in experiment [1]; 32.1 µM (active) in experiment [2]; 49.2 µM (active) in experiment [3]; 49.2 µM (active) in experiment [8]; 34.8 µM (active) in [5]. In addition, the Potency entry in experiment [9] and in [6] was “inactive” throughout.

Turning to `COc1cc(C(=O)NC2CCN(C)CC2)ccc1Nc1ncc2c(n1)N(C1CCCC1)CC(F)(F)C(=O)N2C`, the Potency in [1] is 31.5 µM (active); in [8], 8.88 µM (active); in [7] it was 35.3 µM (active); in [6] it was 2.5 µM (active). Besides, the Potency result in experiment [2], in experiment [9] and in experiment [5] was “inactive” throughout.
